PKA-R2B activ: activators of PKA-R2B holoenzyme, primary screen, biochemical, fluorescence polarization, Cy5-IP20, human. AID 504700, 2011. actives 0.079% (n = 340,000). cAMP-dependent protein kinase catalytic subunit beta (Homo sapiens) + cAMP-dependent …. activation, % at 11.4 µM. PKA-R2B holoenzyme dissociation; R2B truncated from residue 108, S112A mutant; 0% DMSO only, 100% 113 µM cGMP;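 active = activation above a cutoff set at the mean over all compounds plus 3 SD, cut at about 18% in these data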;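 also: higher means more holoenzyme dissociation and a rise in polarization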
pPAFAH FP inh: pPAFAH enzyme inhibitors, primary screen, biochemical, fluorescence polarization, human; Platelet-activating factor acetylhydrolase (Homo sapiens), Q13093; recombinant pPAFAH, FP-rhodamine probe fluorescence polarization; inhibition, % at 3.39 µM; actives 1.5% (n = 330,000); AID 463082, 2010;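 active = inhibition above the mean inhibition across the screen plus 3 SD, cut at about 25% in these data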;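 also: inhibitors block binding of the rhodamine activity-based probe so polarization drops; 0% = enzyme with DMSO and 100% = wells lacking pPAFAH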
Target sequence (Q13093 whole entry, looked up): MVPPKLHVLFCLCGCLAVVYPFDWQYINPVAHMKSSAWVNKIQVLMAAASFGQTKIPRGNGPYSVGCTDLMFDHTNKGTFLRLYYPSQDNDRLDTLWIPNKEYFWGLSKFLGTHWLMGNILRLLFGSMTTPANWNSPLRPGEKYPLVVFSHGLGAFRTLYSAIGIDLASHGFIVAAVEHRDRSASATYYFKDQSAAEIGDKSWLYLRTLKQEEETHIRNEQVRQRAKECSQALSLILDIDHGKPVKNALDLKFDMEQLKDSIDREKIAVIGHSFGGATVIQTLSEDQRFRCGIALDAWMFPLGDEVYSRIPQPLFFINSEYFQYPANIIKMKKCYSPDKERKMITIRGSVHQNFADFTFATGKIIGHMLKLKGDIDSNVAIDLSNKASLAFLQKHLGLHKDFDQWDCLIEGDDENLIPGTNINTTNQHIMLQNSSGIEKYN
PKA-R1A activ: activators of PKA-R1A holoenzyme, primary screen, biochemical, fluorescence polarization, Cy5-IP20, bovine R1A, mouse PKAc; cAMP-dependent protein kinase type I-alpha regulatory subunit (Bos taurus) + …; PKA-R1A dissociation; scaled: DMSO 0%, 113 µM cGMP 100%; activation, % at 11.4 µM; actives 0.083% (n = 340,000);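 active = percent activation above the mean of all tested compounds plus 3 SD, cut at about 19% in these data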;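 also: higher means more PKAc released from R1A so a rise in polarization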
PAFAH1B2 inh: PAFAH1B2 enzyme inhibitors, primary screen, biochemical, fluorescence polarization, human; Platelet-activating factor acetylhydrolase IB subunit alpha2 (Homo sapiens), P68402; recombinant PAFAH1B2, FP-rhodamine activity probe; inhibition, % at 3.39 µM; actives 1.2% (n = 340,000); AID 492953, 2010;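 active = inhibition above the mean of all tested compounds plus 3 SD, cut at about 24% in these data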;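 also: 0% = enzyme with DMSO and 100% = wells lacking PAFAH1B2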
Target sequence (P68402 whole entry, looked up): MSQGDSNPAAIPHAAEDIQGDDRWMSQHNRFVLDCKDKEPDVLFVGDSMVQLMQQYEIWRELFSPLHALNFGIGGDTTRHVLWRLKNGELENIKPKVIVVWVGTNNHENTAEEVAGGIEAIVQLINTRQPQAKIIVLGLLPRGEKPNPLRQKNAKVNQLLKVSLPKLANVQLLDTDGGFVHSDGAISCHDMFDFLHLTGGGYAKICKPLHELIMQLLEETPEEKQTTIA
PAFAH2 FP inh: PAFAH2 enzyme inhibitors, primary screen, biochemical, fluorescence polarization, human; Platelet-activating factor acetylhydrolase 2, cytoplasmic (Homo sapiens), Q99487; recombinant PAFAH2, FP-rhodamine activity probe; inhibition, % at 3.39 µM; actives 0.99% (n = 340,000); AID 492956, 2010;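 active = inhibition above the mean over all tested compounds plus 3 SD, cut at about 30% in these data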;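 also: inhibitors block probe labeling of enzyme so polarization drops; 0% = enzyme with DMSO and 100% = wells lacking PAFAH2 protein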
PAFAH1B3 FP inh: PAFAH1B3 enzyme inhibitors, primary screen, biochemical, fluorescence polarization, human. AID 492972, 2010. recombinant PAFAH1B3, FP-rhodamine probe. Platelet-activating factor acetylhydrolase IB subunit alpha1 (Homo sapiens), Q15102. inhibition, % at 3.39 µM. actives 0.28% (n = 340,000);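 active = inhibition above the screen-wide average of all tested compounds plus 3 SD, cut at about 25% in these data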;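 also: 0% = enzyme with DMSO only and 100% = wells lacking PAFAH1B3 protein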
* hit, by the source's call; . = not tested or not shown; ! = a repeat was not active. Rows were chosen to be rich in hits. Some 2.6% of all compounds tested hit in one or more screens of this group.

SMILES	PKA-R2B activ	pPAFAH FP inh	PKA-R1A activ	PAFAH1B2 inh	PAFAH2 FP inh	PAFAH1B3 FP inh
C/C(=N\OC(=O)c1ccc(F)cc1)c1sc(-c2ccc(Cl)cc2)nc1C	-7.8	2.5	-2.7	2.6	0.1	2.7
Cc1ccccc1C(=O)N/N=C/c1ccc([N+](=O)[O-])s1	-5.4	10.0	-5.9	2.6	10.2	11.3
O=C(COC(=O)c1sc2ccccc2c1Cl)NCC1CCCCC1	0.8	27.2*	-7.9	3.7	15.0	-0.3
COc1ccc(C(C)=NNc2ccc([N+](=O)[O-])cc2S(=O)(=O)Nc2ccccc2C(=O)O)c(OC)c1	-5.0	30.7*	-4.9	-5.2	11.6	-7.4
COc1ccc(CC(=O)Nc2ccccc2C(=O)NCCc2ccccc2)cc1	-2.8	-0.8	5.9	18.0	-0.1	0.7
Cc1cc(Oc2cccc3c2S(=O)(=O)N(C2CCCC2)CC(COCc2ccccc2)O3)cc(C)c1C (stereo not drawn)	-7.5	.	5.6	0.9	0.4	1.0
Cc1nn(C)c(Oc2ccccc2)c1CCNS(=O)(=O)c1ccc(Cl)cc1	-12.3	11.0	-8.8	24.8*	20.8	2.6
Cc1ccccc1OCCC(=O)OCC(=O)NNC(=O)c1cccs1	-6.5	24.9*	-0.4	4.8	-3.7	5.5
O=C(COC(=O)c1cccs1)c1ccccc1	-11.8	9.3	-5.7	4.1	33.9*	13.7
CC(C)Cc1nnc(NC(=O)C2CCCN(C(=O)c3ccc(Cl)cc3)C2)s1 (stereo not drawn)	-7.4	.	0.6	.	.	.
O=C(NCC1CCCO1)c1ccc(COc2ccc(Cl)cc2)cc1 (stereo not drawn)	-7.3	5.4	-3.7	29.1*	2.6	-1.6
C[C@H](O)[C@@H]1CN2CCc3c([nH]c4ccccc34)[C@@H]2C[C@@H]1N(C)Cc1cc(Cl)cc(Cl)c1	0.3	.	-5.1	.	.	.
OCC[C@@H]1NCc2cc(CO)cc(-c3ccccc3)c21	-8.7	.	2.0	10.0	-3.7	12.2
O=C(NCCO)Nc1ccc2nc(-c3ccco3)c(-c3ccco3)nc2c1	.	72.5*	.	.	.	.
O=C(CNS(=O)(=O)c1ccc(Br)s1)N1CCN(c2ncccn2)CC1	-6.1	.	3.0	24.6*	12.3	4.3
CCOC(=O)C1CCN(C(=O)COC(=O)CSc2ccc([N+](=O)[O-])cc2)CC1	-4.2	31.5*	0.7	9.3	0.1	4.9
O=C(Cc1cc(=O)[nH][nH]1)N/N=C/C(Cl)=C/c1ccccc1	0.1	26.5*!	-2.5	7.9	-2.7	0.4
COc1cc(C(=O)OCn2nnc3ccccc3c2=O)cc(OC)c1OC	-16.8	-5.7	-3.8	4.8	-11.1	1.2
O=C(O)c1ccc(Cl)c(S(=O)(=O)N(Cc2ccccc2)c2ccccc2)c1	-1.9	0.1	3.6	22.4	12.7	-5.5
CN(C(=O)COC(=O)C(C)(C)Oc1ccc(Cl)cc1)c1c(N)n(Cc2ccccc2)c(=O)[nH]c1=O	-11.0	28.9*	-8.4	4.7	4.2	3.0
CCCn1c(=O)n(C)c(=O)c2c(SCC(=O)Nc3cc(C)on3)nc(C(C)(C)C)nc21	-4.6	-0.1	-8.2	1.6	-3.8	-2.0
COc1ccc(NS(=O)(=O)c2cc(NC(=O)Cc3c(F)cccc3Cl)ccc2OC)cc1	-2.5	1.1	-9.6	1.9	-3.5	4.1
COc1ccccc1NC(=O)N(C)C[C@@H]1OCc2cnnn2CCCC(=O)N([C@H](C)CO)C[C@H]1C	2.0	.	1.6	.	.	.
Cc1ccc(Nc2ccc(C(N)=O)cc2[N+](=O)[O-])cc1C	-7.9	17.1	-0.5	-5.8	-11.2	3.5
N=c1n(Cc2ccccc2)c2ccccc2n1CC(O)c1ccco1 (stereo not drawn)	-1.6	3.4	0.5	37.8*	45.9*	27.7*
SMILES	PKA-R2B activ	pPAFAH FP inh	PKA-R1A activ	PAFAH1B2 inh	PAFAH2 FP inh	PAFAH1B3 FP inh
Cc1onc(-c2ccccc2)c1C(=O)N(Cc1ccccc1)C(C)C	1.5	0.3	-1.5	2.8	0.2	3.0
COc1ccc(S(=O)(=O)c2ccc(O)cc2)cc1	-6.3	-0.3	7.3	7.5	4.2	7.0
COc1cccc2c1C(=O)c1c(O)c3c(c(O)c1C2=O)CC(O)(C(=O)CO)CC3OC1CC(N(C)C)C(O)C(C)O1 (stereo not drawn)	-19.6	.	-2.3	61.0*	60.5*	46.8*
O=C(N/N=C/c1ccc([N+](=O)[O-])o1)c1cn(-c2ccccc2)nc1-c1ccccc1	-3.9	26.7*	-1.4	-0.7	-3.7	7.0
O=C(Cc1ccc(Br)cc1)Nc1ncc([N+](=O)[O-])s1	-4.0	15.2	3.3	35.1*	11.3	12.2
CC(=O)Nc1ccc2nc(NS(=O)(=O)c3ccc(C)cc3)sc2c1	-4.4	26.3*	-4.3	6.5	1.0	13.8
O=C(O)CCN1C(=O)C2C3CC(C2C1=O)C1C(c2ccccc2)c2sc(=O)n(-c4ccccc4)c2SC31 (stereo not drawn)	5.5	3.7	1.1	10.5	2.3	3.5
Cc1ccc(CSc2nc3c(c(=O)[nH]2)CCC3)cc1	-0.9	8.3	-5.7	24.8*	1.9	10.3
CC(=O)N1CCN(c2nc(-c3ccco3)c3c(c2C#N)CC(C)(C)SC3)CC1	-1.6	16.5	-3.8	4.5	13.7	1.7
Cc1cc(SCC(=O)N/N=C/c2ccc(O)c(O)c2)nc2ccccc12	-9.6	27.5*	13.2	-2.0	31.6*	14.7
NC(=O)c1c(NC(=O)CSc2nnc(-c3ccco3)n2-c2ccccc2)sc2c1CCC2	-6.2	32.5*	-7.4	-3.4	11.0	-5.8
CCOc1ccccc1OCC(=O)NN=C1CCCC(=O)C1	-13.5	-1.4	2.3	1.4	2.7	5.1
Cc1ccc(Cl)c(NC(=O)CN2C(=O)C(C)N(c3ccc(F)cc3)C2=O)c1Cl (stereo not drawn)	-13.6	.	4.5	.	.	.
O=C1OC(CC(=O)N(Cc2nnc(-c3ccccc3Cl)o2)C2CC2)c2ccccc21 (stereo not drawn)	0.9	1.7	-7.7	7.5	-1.9	11.4

High-throughput results (PubChem BioAssay)
